# Legend:
# Details in all cases: concentration: 1 μM, replicates: in singlicate; n = 1
# [1] = tested on: MYLK4
# [2] = tested on: MYLK
# [3] = tested on: MYO3A
# [4] = tested on: MYO3B
# [5] = tested on: T1, NDR1
# T1 construct: gene STK38
# [6] = tested on: NDR2
# [7] = tested on: NEK10
# [8] = tested on: NEK11
# [9] = tested on: NEK1
# [10] = tested on: NEK2
# [11] = tested on: NEK3
# [12] = tested on: NEK4
# [13] = tested on: NEK5
# [14] = tested on: NEK6
# [15] = tested on: NEK7
# [16] = tested on: NEK9
# [17] = tested on: T2, NIK
# T2 construct: gene MAP3K14
# [18] = tested on: T3, NIM1
# T3 construct: gene MGC42105
# [19] = tested on: NLK
# [20] = tested on: T4, OSR1
# T4 construct: gene OXSR1
# 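Further: KINOMEscan kinase panel screen.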
SMILES,%Inh [1],%Inh [2],%Inh [3],%Inh [4],%Inh [5],%Inh [6],%Inh [7],%Inh [8],%Inh [9],%Inh [10],%Inh [11],%Inh [12],%Inh [13],%Inh [14],%Inh [15],%Inh [16],%Inh [17],%Inh [18],%Inh [19],%Inh [20]
Cl.Cn1ccc(-c2cccc(Nc3ccnc4cc(-c5nccs5)ccc34)c2)n1 [GW525701],0%,7%,43%,0%,19%,0%,4%,15%,0%,0%,17%,0%,0%,0%,0%,0%,51%,18%,6%,15%
COc1cc2c(Nc3cccc(NC(=O)c4ccccc4)c3)ncnc2cc1OCCCN1CCOCC1 [GSK223810],2%,2%,0%,0%,0%,0%,0%,0%,1%,2%,0%,0%,0%,0%,0%,21%,0%,0%,33%,16%
Fc1cccc(COc2ccc(Nc3ncnc4cc[nH]c34)cc2Cl)c1,8%,10%,4%,29%,24%,8%,0%,0%,0%,12%,12%,3%,16%,11%,9%,10%,9%,48%,0%,21%
Nc1nc(-c2ccc3c(N)n[nH]c3c2)cc(N2CCCCC2)n1 [GSK2228768],0%,1%,0%,0%,0%,0%,0%,0%,0%,3%,0%,3%,4%,0%,0%,0%,0%,0%,0%,7%
CC(C)N1CCC(n2cnc(-c3ccc(F)cc3)c2-c2ccnc(N)n2)CC1 [SB-223132],9%,19%,0%,0%,7%,0%,9%,0%,11%,0%,33%,0%,3%,8%,0%,0%,0%,0%,49%,0%
Nc1nc(-c2ccccn2)c(-c2ccnc3ccccc23)s1 [GW548057],16%,10%,51%,0%,31%,52%,11%,36%,2%,0%,8%,0%,20%,0%,0%,0%,22%,38%,30%,8%
CCn1c(-c2ccncc2)nc2cnccc21 [SB-735216],0%,24%,19%,0%,28%,0%,0%,51%,0%,8%,14%,8%,0%,6%,6%,0%,15%,25%,4%,15%
O=C(Nc1n[nH]c2nc(-c3ccco3)c(Br)cc12)c1ccc(CN2CCCC2)cc1.O=C(O)[C@H](O)[C@@H](O)C(=O)O [SB-742352],5%,83%,0%,8%,0%,0%,0%,0%,0%,6%,0%,0%,0%,0%,10%,0%,0%,0%,0%,0%
CCc1nc(-c2cccc(N(C)S(=O)(=O)c3ccccc3)c2)c(-c2ccnc(Nc3ccc(N4CCN(C(C)=O)CC4)nc3)n2)s1 [GSK1645895],7%,15%,23%,0%,15%,0%,0%,0%,14%,9%,9%,19%,0%,0%,0%,14%,0%,0%,8%,3%
